The supplement of paper PMC3545927
The list shows a part of the results. The true hit rate is not given.

Biological target: furin, P09958
Experiment: furin cleavage Z-score vs untreated control; higher = more cleavage, active = 3.5 or more, inactive = 1 or less, 8 variable residues between constant flanks
Summary of the method: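 Furin cleavage was scored on 8-mer peptides joined to a cDNA oligonucleotide and bound to magnetic beads at the N-terminus. Digestion with purified furin (1:10 enzyme:substrate, 0.01 ml, 50 mM HEPES pH 7.5, CaCl2, NaCl) lasted 7.5, 15 or 30 min. Freed DNA was tagged with adapters by PCR, sequenced and counted; the cleavage Z-score is the lowess-adjusted log count versus furin-free reactions, scaled by median absolute deviation.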

Chain of furin, P09958 (P09958 whole entry): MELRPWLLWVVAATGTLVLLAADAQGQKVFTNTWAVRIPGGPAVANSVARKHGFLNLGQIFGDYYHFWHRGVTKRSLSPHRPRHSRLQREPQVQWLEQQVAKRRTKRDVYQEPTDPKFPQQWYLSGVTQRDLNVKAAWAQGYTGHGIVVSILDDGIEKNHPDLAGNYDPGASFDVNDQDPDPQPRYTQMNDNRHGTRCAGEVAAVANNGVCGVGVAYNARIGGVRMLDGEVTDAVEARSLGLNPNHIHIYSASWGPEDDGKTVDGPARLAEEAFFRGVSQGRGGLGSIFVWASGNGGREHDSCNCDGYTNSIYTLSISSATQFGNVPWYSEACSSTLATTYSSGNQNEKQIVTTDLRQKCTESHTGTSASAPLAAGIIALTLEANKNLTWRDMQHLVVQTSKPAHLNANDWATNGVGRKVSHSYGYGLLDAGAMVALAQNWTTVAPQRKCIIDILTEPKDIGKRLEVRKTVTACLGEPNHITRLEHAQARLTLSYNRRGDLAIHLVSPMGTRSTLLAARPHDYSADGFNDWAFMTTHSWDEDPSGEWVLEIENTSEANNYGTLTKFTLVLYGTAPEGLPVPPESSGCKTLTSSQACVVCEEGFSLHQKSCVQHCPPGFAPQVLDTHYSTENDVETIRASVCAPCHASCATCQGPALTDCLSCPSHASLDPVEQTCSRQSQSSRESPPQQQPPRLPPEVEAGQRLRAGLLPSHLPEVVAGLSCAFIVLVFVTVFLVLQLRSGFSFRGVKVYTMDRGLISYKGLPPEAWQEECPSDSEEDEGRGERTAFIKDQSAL

Sequence | furin cleavage Z-score (7.5 min) | furin cleavage Z-score (15 min) | furin cleavage Z-score (30 min)
CAEVVTYTWVAGNASASA [HC157] | -1.14 (inactive) | -2.61 (inactive) | -1.31 (inactive)
CAVRRRSVQQAGNASASA [FS-2856] | 3.6 (active) | 4.13 (active) | 4.51 (active)
CAASRCWVAMAGNASASA [HC278] | 1.39 | -0.873 (inactive) | 1.5
CAVRRRVQRMAGNASASA [FS-1662] | 9.65 (active) | 8.64 (active) | 6.99 (active)
CAVRRRAADQAGNASASA [FS-3143] | -0.697 (inactive) | 0.216 (inactive) | 1.49
CAGEGAVQWMAGNASASA [HC1115] | -1.9 (inactive) | -0.502 (inactive) | -1.06 (inactive)
CAVVARSVNGAGNASASA [FS-1816] | -0.0409 (inactive) | 0.74 (inactive) | 1.63
CAEIPCHRPSAGNASASA [HC2324] | 1.27 | 0.0659 (inactive) | -0.381 (inactive)
CAPGQRVEFLAGNASASA [HC1469] | -0.0222 (inactive) | -0.699 (inactive) | -1.16 (inactive)
CARRFRAALGAGNASASA [FS-3046] | -0.151 (inactive) | -1.57 (inactive) | 1.09
CARRFRPRRSAGNASASA [FS-1073] | 10.2 (active) | 9.93 (active) | 8.02 (active)
CALHQRVRRFAGNASASA [FS-820] | 8.84 (active) | 10.6 (active) | 9.12 (active)
CALRTRPRRFAGNASASA [FS-58] | 10.2 (active) | 12.6 (active) | 10.4 (active)
CARRFRPRRFAGNASASA [FS-1072] | 9 (active) | 10.6 (active) | 9.46 (active)
CARRFAQALPAGNASASA [HC1300] | 0.481 (inactive) | 1.31 | -0.76 (inactive)
CATTPLSGSWAGNASASA [HC44] | -0.768 (inactive) | -0.103 (inactive) | 0.0356 (inactive)
CASTPCSAHQAGNASASA [HC2582] | -0.092 (inactive) | -1.41 (inactive) | -0.516 (inactive)
CAMETKLITWAGNASASA [HC650] | -0.69 (inactive) | -0.554 (inactive) | -0.78 (inactive)
CAISQAEAALAGNASASA [HC531] | -1.47 (inactive) | -0.433 (inactive) | -1.7 (inactive)
CAVVCCIMSYAGNASASA [HC105] | 1.49 | 0.708 (inactive) | 1.08
CAYRGRCRKSAGNASASA [FS-923] | 0.471 (inactive) | 1.55 | 0.866 (inactive)
CAYRGRHRRFAGNASASA [FS-152] | 5.94 (active) | 6.27 (active) | 6.98 (active)

Sequence | furin cleavage Z-score (7.5 min) | furin cleavage Z-score (15 min) | furin cleavage Z-score (30 min)
CATAQGMKRSAGNASASA [FS-725] | 1.25 | 1.19 | -0.124 (inactive)
CAHTQRNRRSAGNASASA [FS-799] | 11.3 (active) | 12.6 (active) | 10.4 (active)
CAKLRRNRRSAGNASASA [FS-1221] | 5.36 (active) | 6.08 (active) | 4.35 (active)
CATVSGFVSLAGNASASA [HC358] | 0.667 (inactive) | -0.762 (inactive) | 1.14
CAEDEVPCHRAGNASASA [HC2451] | 1.14 | 0.677 (inactive) | 1.09
CAPRAKVKREAGNASASA [FS-281] | 11.8 (active) | 10.8 (active) | 7.73 (active)
CAQGYKVLVLAGNASASA [HC784] | -0.106 (inactive) | -0.421 (inactive) | -0.768 (inactive)
CANRERSKRDAGNASASA [FS-182] | 13.6 (active) | 14.6 (active) | 10.7 (active)
CANWAKVLVVAGNASASA [HC344] | 0.338 (inactive) | -0.0162 (inactive) | 1.26
CAPLTRSKRDAGNASASA [FS-700] | 15 (active) | 15 (active) | 10.2 (active)
CAGGGRSKRDAGNASASA [FS-997] | 12.9 (active) | 11.9 (active) | 8.83 (active)
CAPLTNSRGEAGNASASA [HC1503] | -0.174 (inactive) | -0.452 (inactive) | 1.07
CATRSRSERDAGNASASA [FS-884] | 2.38 | 3.17 | 0.745 (inactive)
CATRCHCGAEAGNASASA [HC1174] | -0.133 (inactive) | -0.874 (inactive) | -0.744 (inactive)
CAHDSPDAELAGNASASA [HC1270] | -0.658 (inactive) | -0.493 (inactive) | -0.66 (inactive)
CAVVCCSMCYAGNASASA [HC2080] | 0.362 (inactive) | -0.833 (inactive) | 2.39
CAQEVRSKRDAGNASASA [FS-622] | 14.6 (active) | 15.6 (active) | 10.9 (active)
CAKERRSKRDAGNASASA [FS-934] | 12.1 (active) | 12.8 (active) | 8.75 (active)
CAQWHLSKRDAGNASASA [FS-485] | 0.736 (inactive) | 2.32 | 1.82
CAPRALRKRDAGNASASA [FS-1603] | 9.96 (active) | 9.61 (active) | 8.35 (active)
CAREKKADRDAGNASASA [FS-2913] | 0.241 (inactive) | -0.361 (inactive) | -1.01 (inactive)
